Source: PubChem BioAssay AID588405 (Sanford-Burnham Center for Chemical Genomics, 2011)
Out of some 360,000 compounds screened, about 6,200 (1.7%) were called active. Shown is part of a subset that was picked to be rich in actives. A number with no mark means an inactive call.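 How the source made its calls: active means inhibition of at least 50% at 20 µM; inactive means the rest.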

assay: Peg3 promoter-driven luciferase inhibitors, primary screen, cell-based, HeLa, luciferase luminescence (AID 588405); details: HeLa PEG-Prom luciferase reporter, overnight, at 20 µM, stronger effect = higher value

Q: For Cc1nnc(NC(=O)C(c2ccccc2)c2ccccc2)s1, which inhibition is on record?
A: -0.94%

Q: With CCOC(=O)C1=C(CN2CCc3ccccc32)NC(=O)NC1c1cccc([N+](=O)[O-])c1 (stereo not given) as the compound, how does the inhibition read?
A: 43.4%

Q: With O=C(C[C@H]1C[C@H](C(=O)N2CCOCC2)[C@@]2(CCC3CCCC3)c3[nH]c4ccc(Cl)cc4c3CCN2C1=O)NCc1ccco1 as the compound, how does the inhibition read?
A: 61.1% (active)

Q: With COc1ccc(C(C)(O)c2nc(-c3cc(F)cc(F)c3)cs2)cc1 (stereo not given) as the compound, how does the inhibition read?
A: 23.2%

Q: With Cc1cccc2cc(CN(Cc3cccs3)C(=S)NCc3ccco3)c(=O)[nH]c12 as the compound, how does the inhibition read?
A: 4.8%

Q: Which inhibition does the source give for O=C(Nc1cnn(Cc2ccc(Cl)cc2)c1)C1CCCC1 here?
A: -29.5%

Q: With CN(O)C(=S)c1ccccc1 as the compound, how does the inhibition read?
A: 92.1% (active)

Q: With Cc1cccc2sc(N(CCCN(C)C)C(=O)CCS(=O)(=O)c3ccccc3)nc12 as the compound, how does the inhibition read?
A: 100% (active)

Q: For COc1ccc(-c2[nH]ncc2/C=N/NC(=O)c2cc(Br)ccc2O)c(OC)c1, which inhibition is on record?
A: 5.43%

Q: For CCc1nc2c(OCCC3CCCCC3)cccn2c1N(C)C(=O)c1ccco1, which inhibition is on record?
A: 5.45%

Q: For COc1ccc(C(N)c2csc(NC(=O)Nc3cccc(C(F)(F)F)c3)n2)cc1 (stereo not given), which inhibition is on record?
A: 96.6% (active)

Q: For Cc1ccccc1CN1C(=O)c2ccccc2Sc2ccc(C(=O)NCCCN3CCOCC3)cc21, which inhibition is on record?
A: 26.3%

Q: With O=C(NCc1ccncc1)C1CCN(C(=O)c2cccc(Cl)c2)CC1 as the compound, how does the inhibition read?
A: 0.12%

Q: For COc1ccc(C(C)C)cc1-c1ccc2nncn2c1, which inhibition is on record?
A: -16.5%

Q: With COc1ccc(/C(C)=N/NC(=O)CCC(=O)Nc2ccc(Cl)cc2Cl)c(OC)c1 as the compound, how does the inhibition read?
A: -11.2%

Q: For Cc1cccn2c(=O)c3cc(C(=O)NC4CCCCC4)sc3nc12, which inhibition is on record?
A: -45%

Q: For O=C1Oc2ccccc2C(=O)/C1=C/c1ccccc1O, which inhibition is on record?
A: 69.8% (active)

Q: For CCCNC(=O)C1(C)CCN(C(=O)c2ccc(F)cc2Cl)C1 (stereo not given), which inhibition is on record?
A: 1.51%

Q: For Cc1ccc(S(=O)(=O)CCC(=O)Nc2nnc(CC(C)C)s2)cc1, which inhibition is on record?
A: 10.6%

Q: Which inhibition does the source give for Cc1nc2c(OCc3cccc(Cl)c3)cccn2c1N(C)CC1CC1 here?
A: -12.2%

Q: For CCc1nc2ccc(C(=O)N(C)Cc3ccco3)cn2c1N(C)C(=O)Cc1ccccc1, which inhibition is on record?
A: 8.02%

Q: For CCc1nc2ccc(C(=O)NCc3ccc(OC)cc3)cn2c1N(CC)Cc1cccc(Br)c1, which inhibition is on record?
A: 19.4%

Q: For O=C(Nc1ccc(F)cc1)c1ccc(S(=O)(=O)NCc2cccnc2)cc1, which inhibition is on record?
A: -20.7%

Q: With Cc1ccc2nc(-c3ccncc3)cc(C(=O)Nc3ccc(OC(F)F)cc3)c2c1 as the compound, how does the inhibition read?
A: 27.7%

Q: Which inhibition does the source give for Cc1c(Cl)c([N+](=O)[O-])nn1Cc1ccc(C(=O)N/N=C\c2cc(Cl)ccc2O)o1 here?
A: 61.5% (active)

Q: With N#Cc1ccc(-c2ccc3nccn3c2)cc1 as the compound, how does the inhibition read?
A: -24.7%

Q: With Cc1cc(N/C=C\C(=O)c2ccc(Cl)c(Cl)c2)no1 as the compound, how does the inhibition read?
A: -233%

Q: Which inhibition does the source give for COc1cc(/C=N/NC(=O)c2cc(-c3ccccc3C)nc3ccccc23)cc(OC)c1O here?
A: 10.1%

Q: Which inhibition does the source give for COc1ccc(OC)c(NC(=O)C2(C)CCN2C(=O)Cc2ccccc2)c1 (stereo not given) here?
A: 0.38%

Q: With Cc1cc(C)c2c(Cn3ccnc3)cc(=O)oc2c1 as the compound, how does the inhibition read?
A: 18.3%

Q: With C#CCCOC(=O)N1C2=NC(C(=O)OC)=C(C(=O)OC)[C@@H]3N(C)c4ccc(OC)cc4[C@]23C[C@H]1C(=O)OC as the compound, how does the inhibition read?
A: -3.24%

Q: With CCc1nc2c(OCc3ccc(Cl)cc3Cl)cccn2c1N(C)C(=O)C(C)C as the compound, how does the inhibition read?
A: 14.2%

Q: With O=C(Nc1nnc(-c2ccc(F)cc2)s1)c1c(F)cccc1Cl as the compound, how does the inhibition read?
A: -27.2%

Q: Which inhibition does the source give for Cc1cccc(CS(=O)(=O)c2ncc(Cl)c(C(=O)Nc3ccc(F)cc3)n2)c1 here?
A: 108% (active)

Q: For CC[C@@H]1Cc2cc(O)ccc2C2=C1c1ccc(O)cc1C[C@H]2CC, which inhibition is on record?
A: 64.8% (active)

Q: Which inhibition does the source give for CN(C)c1ccc(Nc2c3c4c(cccc4n(C)c2=O)C(=O)c2ccccc2-3)cc1 here?
A: 54.9% (active)

Q: For O=C(NCCN1CCOCC1)c1ccc2c(c1)N(Cc1cccc(Cl)c1)C(=O)c1ccccc1S2(=O)=O, which inhibition is on record?
A: 23.8%

Q: Which inhibition does the source give for NC(=O)COC(=O)c1cc(S(=O)(=O)N2CCN(c3ccccc3)CC2)ccc1Cl here?
A: -0.58%

Q: With CN1CCN(C(=O)c2ccc(-c3cc4nc(NCc5cccnc5)n(C)c(=O)c4s3)cc2)CC1 as the compound, how does the inhibition read?
A: -4.53%

Q: Which inhibition does the source give for c1ccc2c(c1)CSc1sccc1C2=C1CCNCC1 here?
A: 33.5%

Q: For COc1ccc(CN(C(=O)CSc2nnc(-c3ccc(OC)c(OC)c3)o2)c2ccc(F)cc2)cc1, which inhibition is on record?
A: 30.6%

Q: With CC1CC(C)CN(CCOc2cccc3ccccc23)C1 (stereo not given) as the compound, how does the inhibition read?
A: -6.14%

Q: With O=[N+]([O-])c1cc(S(=O)(=O)Nc2cccc(Cl)c2)ccc1N=Nc1c(O)[nH]c2ccccc12 as the compound, how does the inhibition read?
A: 65.1% (active)

Q: For CC(=O)Nc1ccc(NC(=O)COC(=O)c2ccccc2C(=O)c2ccccc2)cc1, which inhibition is on record?
A: -1.14%

Q: Which inhibition does the source give for CN(c1ccc2nc3ccccc3c(=O)n2n1)C1CCCCC1 here?
A: 81.5% (active)

Q: Which inhibition does the source give for Cc1ccccc1NC(=S)N(CCCN1CCOCC1)Cc1cccs1 here?
A: -3.16%

Q: Which inhibition does the source give for CC(C)CN(C(=O)COC(=O)c1ccc(Cl)c(N)c1)c1c(N)n(Cc2ccccc2)c(=O)[nH]c1=O here?
A: -4.65%

Q: Which inhibition does the source give for CC(C)(C)Cc1c(C2CCCCC2)nc2ccc(Br)cn12 here?
A: 16%

Q: With O=C(NCc1cccnc1)c1cc(C2CCCN(C(=O)CCCc3ccccc3)C2)on1 (stereo not given) as the compound, how does the inhibition read?
A: -7.2%

Q: With COc1c(C)cc(C(O)c2ncc(-c3cccc(C(F)(F)F)c3)[nH]2)cc1C (stereo not given) as the compound, how does the inhibition read?
A: 36.8%

Q: Which inhibition does the source give for COc1ccccc1CNC(=O)c1cc(-c2cc(F)ccc2OC)n[nH]1 here?
A: 0.22%

Q: With C/C(=N\NC(=O)Cc1ccc(Cl)cc1)c1ccccn1 as the compound, how does the inhibition read?
A: 104% (active)

Q: For CCOC(=O)C1CCCN(C(=O)c2ccc(N(C)C)cc2)CC1 (stereo not given), which inhibition is on record?
A: -7.67%

Q: Which inhibition does the source give for Cc1ccc(NC(=O)N2CCC(C(=O)NCc3ccc(F)cc3)CC2)cc1 here?
A: 6.32%

Q: For COC(=O)Cc1cnc(NC(=O)CSc2nc(C(C)C)cc(=O)[nH]2)s1, which inhibition is on record?
A: 1.1%
